{"source": "PubChem BioAssay (EPA / NIEHS)", "note": "The source made the active and inactive calls. How the source made its calls: active means hit-call score of the fitted dose curve at least 0.9, where 1 is the maximum; inactive means score below 0.9.", "data": [{"target": "Myc proto-oncogene protein (Homo sapiens) (UniProt P01106)", "sequence (P01106 whole entry, looked up)": "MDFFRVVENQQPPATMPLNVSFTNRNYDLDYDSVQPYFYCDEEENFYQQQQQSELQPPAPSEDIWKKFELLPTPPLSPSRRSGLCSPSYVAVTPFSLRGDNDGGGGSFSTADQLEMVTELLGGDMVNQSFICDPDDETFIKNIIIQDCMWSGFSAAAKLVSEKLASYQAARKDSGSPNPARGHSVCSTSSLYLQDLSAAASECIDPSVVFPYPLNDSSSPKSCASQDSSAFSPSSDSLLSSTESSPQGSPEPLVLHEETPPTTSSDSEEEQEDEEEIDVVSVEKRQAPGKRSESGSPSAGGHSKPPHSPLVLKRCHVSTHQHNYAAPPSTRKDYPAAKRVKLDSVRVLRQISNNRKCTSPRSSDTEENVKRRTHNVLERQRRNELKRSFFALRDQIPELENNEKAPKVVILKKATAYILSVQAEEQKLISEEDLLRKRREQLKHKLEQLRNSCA", "experiment": "ATG_Myc_CIS: Attagene CIS-FACTORIAL HepG2 Assay for human Myelocytomatosis (Myc) Proto-Oncogene Transcription Factor (AID 2282990)", "conditions": "HepG2, Attagene cis-reporter transcription factor activity; actives raise or lower the signal", "procedure": "ATG_CIS is a cell-based, multiplexed-readout assay that uses HepG2, a human liver cell line, with measurements taken at 24 hours after chemical dosing in a 24-well plate.ATG_Myc_CIS is one of 52 assay component(s) measured or calculated from the ATG_CIS assay. It is designed to make measurements of mRNA induction, a form of inducible reporter, as detected with fluorescence intensity signals by Reverse transcription polymerase chain reaction (RT-PCR) and Capillary electrophoresis technology.Data from the assay component ATG_Myc_CIS was analyzed into 1 assay endpoint. This assay endpoint, ATG_Myc_CIS, was analyzed with bidirectional fitting relative to DMSO as the negative control and baseline of activity. Using a type of inducible reporter, measures of mRNA for gain or loss-of-signal activity can be used to understand the reporter gene at the transcription factor-level as they relate to the gene MYC. Furthermore, this assay endpoint can be referred to as a primary readout, because this assay has produced multiple assay endpoints where this one serves a reporter gene function. To generalize the intended target to other relatable targets, this assay endpoint is annotated to the dna binding intended target family, where the subfamily is basic helix-loop-helix leucine zipper.\nHuman liver HepG2 cells are transiently transfected with multiple reporter transcription units (MRTUs) in 6-well plates using FuGene 6 reagent (Roche; 3 ml FuGene/1 mg DNA). The MRTU constructs are regulated by a cis-regulating element (promoter). […] A major difference between the CIS and TRANS system is that in CIS activities of endogenous TFs are measured, whereas the TRANS assay evaluates changes in activities of exogenous, chimeric NR-Gal4 proteins. […] At the end of 24 hour incubation, total RNA was isolated using TriZol reagent (Invitrogen). The isolated RNA is then reverse-transcribed using oligo(dT) primer and Mo-MLV reverse transcriptase (Invitrogen) with DNAse I (Ambion) treatment for 30 min. The one-tenth of the produced cDNA was amplified by PCR using Taq DNA polymerase (Invitrogen) and two reporter sequence-specific primers. The PCR products were fluorescently labeled by primer extension with 6-arboxyfluorescein (6-FAM) 5'-labeled reporter sequence-specific primer (2 min at 95 C, 20 s at 68 C and 10 min at 72 C) and these products were digested with 5U of HpaI (New England Biolabs) for 2h at 37 C. The fragments were purified using Qiaquick PCR columns (Qiagen), analyzed on an ABI 3130xL genetic analyzer (Applied Biosystems) with peak positions identified by using a set of X-rhodamine (ROX)-labeled MapMarker1000 molecular weight standards (BioVentures). The raw capillary electrophoresis data was processed using Attagraph software (Attagene).", "values": [{"compound": "Nc1ccc(N=Nc2ccccc2)c(N)n1", "outcome": "inactive"}, {"compound": "C=CC(C)(CCC=C(C)C)OC(=O)CC(C)C", "note": "(stereo not given)", "outcome": "inactive"}, {"compound": "O=[N+]([O-])c1ccc(CO)cc1", "outcome": "inactive"}, {"compound": "CCCCNc1ccc(NCCCC)c2c1C(=O)c1ccccc1C2=O", "outcome": "inactive"}, {"compound": "COC(=O)c1sccc1S(N)(=O)=O", "outcome": "inactive"}, {"compound": "CCCCC(CC)COC(=O)c1ccccc1O", "note": "(stereo not given)", "outcome": "inactive"}, {"compound": "CC(C)c1ccc2cc(C(C)C)ccc2c1", "outcome": "inactive"}, {"compound": "CCCCCCCCCCOS(=O)(=O)O", "outcome": "inactive"}, {"compound": "COc1cc(NC(=O)CC(C)=O)c(OC)cc1Cl", "outcome": "inactive"}, {"compound": "CC(=O)Nc1nnc(S(N)(=O)=O)s1", "outcome": "inactive"}, {"compound": "CC(C)c1ccc(C#N)cc1", "outcome": "inactive"}, {"compound": "C=CC(=O)OCCOC(=O)C=C", "outcome": "inactive"}, {"compound": "C=C1[C@H]2CC[C@@H]3[C@H]2C(C)(C)CCC[C@]13C", "outcome": "inactive"}, {"compound": "Cc1cc(C)c(C)c(O)c1", "outcome": "inactive"}, {"compound": "CC(CC=O)CCCC(C)(C)O", "note": "(stereo not given)", "outcome": "inactive"}, {"compound": "CC(C)c1ccc(C=O)cc1", "outcome": "inactive"}, {"compound": "C=C(C)C(=O)OCC(C)C", "outcome": "inactive"}, {"compound": "C[C@]12CCC(=O)C=C1CC[C@@H]1[C@@H]2C(=O)C[C@@]2(C)[C@H]1CC[C@]2(O)C(=O)CO", "outcome": "inactive"}, {"compound": "Nc1ncn([C@@H]2O[C@H](CO)[C@@H](O)[C@H]2O)c(=O)n1", "outcome": "inactive"}, {"compound": "COc1ccc(NC(C)=O)cc1N", "outcome": "inactive"}, {"compound": "CCC(C)C=O", "note": "(stereo not given)", "outcome": "inactive"}, {"compound": "O=C(O)Cc1c(Cl)ccc(Cl)c1Cl", "outcome": "inactive"}, {"compound": "COC(=O)c1cc(Cl)ccc1[N+](=O)[O-]", "outcome": "inactive"}, {"compound": "NC(=O)NNC(N)=O", "outcome": "inactive"}, {"compound": "CC(=O)OCCC1CCCCC1", "outcome": "inactive"}, {"compound": "CC/C=C\\CCOC(=O)CCCCC", "outcome": "inactive"}, {"compound": "CC(C)C(=O)C(C)C", "outcome": "inactive"}, {"compound": "COCCCOCCCOC", "outcome": "inactive"}, {"compound": "O=S(=O)(Oc1ccc(Cl)cc1Cl)c1ccccc1", "outcome": "inactive"}, {"compound": "C=C1C2CCC(C2)C1(C)C", "note": "(stereo not given)", "outcome": "inactive"}, {"compound": "CC(C)c1ccc2c(C(C)C)cc(C(C)C)c(S(=O)(=O)O)c2c1", "outcome": "inactive"}, {"compound": "CC(C)(C)c1ccc(OC(=O)c2ccccc2O)cc1", "outcome": "inactive"}, {"compound": "O=[N+]([O-])C1(Br)COCOC1", "outcome": "inactive"}, {"compound": "COc1c2ccoc2cc2oc(=O)ccc12", "outcome": "inactive"}, {"compound": "Oc1ccc(Cl)cc1Cc1cc(Cl)ccc1O", "outcome": "inactive"}, {"compound": "[Cl][Nd]([Cl])[Cl]", "outcome": "inactive"}, {"compound": "CC(=O)OC(C)C", "outcome": "inactive"}, {"compound": "CC(C)COC(=O)C=Cc1ccccc1", "outcome": "inactive"}, {"compound": "CC(=O)[C@H]1[C@H](C#N)C[C@H]2[C@@H]3CC=C4C[C@@H](O)CC[C@]4(C)[C@H]3CC[C@@]21C", "outcome": "inactive"}, {"compound": "O=C1C=CC(=O)O1", "outcome": "inactive"}]}]}
